The source of these data is ChEMBL document CHEMBL1961873, “Compounds: GSK PKIS; Assays: Nanosyn kinase panel” (2012).

Assay [1] has as its target 5'-AMP-activated protein kinase catalytic subunit alpha-2 (Homo sapiens) (UniProt P54646). The following applies: at 1 µM.
The target of assay [2] is T1, NUAK family SNF1-like kinase 1 (Homo sapiens) (UniProt O60285).
T1 sequence (whole entry): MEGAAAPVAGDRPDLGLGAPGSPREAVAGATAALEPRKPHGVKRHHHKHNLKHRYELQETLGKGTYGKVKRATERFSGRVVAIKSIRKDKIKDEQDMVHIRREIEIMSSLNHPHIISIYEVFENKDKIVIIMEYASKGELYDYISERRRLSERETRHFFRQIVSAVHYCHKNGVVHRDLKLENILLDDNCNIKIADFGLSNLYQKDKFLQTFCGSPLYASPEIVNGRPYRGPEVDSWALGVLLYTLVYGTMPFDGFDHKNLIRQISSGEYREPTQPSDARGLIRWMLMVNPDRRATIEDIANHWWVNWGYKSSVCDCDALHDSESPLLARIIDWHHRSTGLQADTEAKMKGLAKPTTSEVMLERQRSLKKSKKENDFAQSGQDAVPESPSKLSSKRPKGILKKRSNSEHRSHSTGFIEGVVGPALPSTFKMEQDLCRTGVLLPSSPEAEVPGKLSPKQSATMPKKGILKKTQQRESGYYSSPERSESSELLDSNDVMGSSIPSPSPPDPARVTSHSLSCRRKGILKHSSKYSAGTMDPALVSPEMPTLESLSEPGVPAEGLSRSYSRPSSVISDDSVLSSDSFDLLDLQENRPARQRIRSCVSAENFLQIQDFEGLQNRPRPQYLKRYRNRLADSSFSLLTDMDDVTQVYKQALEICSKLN
The following applies: at 0.1 µM.

The target in assay [3] is T1, NUAK family SNF1-like kinase 1 (Homo sapiens). The following applies: at 1 µM.
The target of assay [4] is T2, Serine/threonine-protein kinase BRSK1 (Homo sapiens) (UniProt Q8TDC3).
T2 sequence (whole entry): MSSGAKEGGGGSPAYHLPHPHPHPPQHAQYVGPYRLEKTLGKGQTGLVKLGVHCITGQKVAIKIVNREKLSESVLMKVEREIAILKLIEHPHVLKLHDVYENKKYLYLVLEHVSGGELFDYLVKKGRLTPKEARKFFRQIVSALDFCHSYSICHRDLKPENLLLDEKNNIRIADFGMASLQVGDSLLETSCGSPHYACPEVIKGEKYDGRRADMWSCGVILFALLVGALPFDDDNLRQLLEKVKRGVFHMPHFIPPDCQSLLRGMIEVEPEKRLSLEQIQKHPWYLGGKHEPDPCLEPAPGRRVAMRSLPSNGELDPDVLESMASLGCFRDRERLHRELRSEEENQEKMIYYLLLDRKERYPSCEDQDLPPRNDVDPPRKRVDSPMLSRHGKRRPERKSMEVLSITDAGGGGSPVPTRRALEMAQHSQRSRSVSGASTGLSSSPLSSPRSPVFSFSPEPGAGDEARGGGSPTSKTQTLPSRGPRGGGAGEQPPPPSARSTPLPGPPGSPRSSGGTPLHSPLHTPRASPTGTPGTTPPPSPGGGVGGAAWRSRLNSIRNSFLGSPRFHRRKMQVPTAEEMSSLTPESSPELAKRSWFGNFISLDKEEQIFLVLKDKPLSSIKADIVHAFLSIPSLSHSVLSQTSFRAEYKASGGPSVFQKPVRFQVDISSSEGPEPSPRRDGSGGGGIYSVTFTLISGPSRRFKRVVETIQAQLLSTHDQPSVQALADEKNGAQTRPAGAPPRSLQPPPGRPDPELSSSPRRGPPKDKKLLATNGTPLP
The following applies: at 0.1 µM.

Assay [5] has as its target T2, Serine/threonine-protein kinase BRSK1 (Homo sapiens). The following applies: at 1 µM.
Assay [6] addresses T3, Serine/threonine-protein kinase BRSK2 (Homo sapiens) (UniProt Q8IWQ3).
T3 sequence (whole entry): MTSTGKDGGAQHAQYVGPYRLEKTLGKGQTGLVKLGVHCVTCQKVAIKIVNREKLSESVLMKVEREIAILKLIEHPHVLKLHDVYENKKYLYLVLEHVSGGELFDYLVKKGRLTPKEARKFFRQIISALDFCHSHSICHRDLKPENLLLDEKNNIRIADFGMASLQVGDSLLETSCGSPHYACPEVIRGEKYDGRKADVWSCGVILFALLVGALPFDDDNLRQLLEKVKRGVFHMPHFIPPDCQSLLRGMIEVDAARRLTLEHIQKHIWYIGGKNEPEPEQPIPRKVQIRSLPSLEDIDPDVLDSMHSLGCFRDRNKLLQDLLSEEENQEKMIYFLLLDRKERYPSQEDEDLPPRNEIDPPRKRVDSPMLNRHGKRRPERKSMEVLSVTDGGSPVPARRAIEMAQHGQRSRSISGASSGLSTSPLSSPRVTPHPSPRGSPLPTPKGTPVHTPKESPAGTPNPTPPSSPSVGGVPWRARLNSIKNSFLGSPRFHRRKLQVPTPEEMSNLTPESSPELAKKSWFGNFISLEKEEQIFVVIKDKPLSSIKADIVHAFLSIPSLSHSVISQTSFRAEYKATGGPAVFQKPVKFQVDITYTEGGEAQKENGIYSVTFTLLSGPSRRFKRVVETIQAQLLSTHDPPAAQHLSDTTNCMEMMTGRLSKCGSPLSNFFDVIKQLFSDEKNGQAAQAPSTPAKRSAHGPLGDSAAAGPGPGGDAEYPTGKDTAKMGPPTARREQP
The following applies: at 0.1 µM.

The target in assay [7] is T3, Serine/threonine-protein kinase BRSK2 (Homo sapiens). The following applies: at 1 µM.
In assay [8] the target is Calcium/calmodulin-dependent protein kinase type 1D (Homo sapiens) (UniProt Q8IU85). The note with it: at 0.1 µM.
For assay [9] the target is unchanged. The note with it: at 1 µM.
The target in assay [10] is Calcium/calmodulin-dependent protein kinase type II subunit alpha (Homo sapiens) (UniProt Q9UQM7). The following applies: at 0.1 µM.
Assay [11] has the same target. The following applies: at 1 µM.
Assay [12] concerns the target Calcium/calmodulin-dependent protein kinase type II subunit delta (Homo sapiens) (UniProt Q13557). The note with it: at 0.1 µM.
Assay [13] shares this target. The following applies: at 1 µM.
The target of assay [14] is T4, Calcium/calmodulin-dependent protein kinase type IV (Homo sapiens) (UniProt Q16566).
T4 sequence (whole entry): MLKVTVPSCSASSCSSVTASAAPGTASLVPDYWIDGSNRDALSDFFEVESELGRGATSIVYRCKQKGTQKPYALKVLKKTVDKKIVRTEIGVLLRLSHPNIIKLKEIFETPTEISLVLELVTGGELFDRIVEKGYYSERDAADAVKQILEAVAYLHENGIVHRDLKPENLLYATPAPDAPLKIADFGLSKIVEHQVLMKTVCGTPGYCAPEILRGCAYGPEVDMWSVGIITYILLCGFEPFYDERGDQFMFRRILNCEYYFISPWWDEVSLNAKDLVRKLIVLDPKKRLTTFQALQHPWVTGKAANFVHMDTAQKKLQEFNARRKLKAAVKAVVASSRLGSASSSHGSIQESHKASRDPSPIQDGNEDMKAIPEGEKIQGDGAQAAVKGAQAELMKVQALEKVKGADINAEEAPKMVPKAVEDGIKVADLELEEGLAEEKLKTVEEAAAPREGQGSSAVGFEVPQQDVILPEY
The note with it: at 0.1 µM.

In assay [15] the target is T4, Calcium/calmodulin-dependent protein kinase type IV (Homo sapiens). The following applies: at 1 µM.
The target in assay [16] is T5, Serine/threonine-protein kinase Chk1 (Homo sapiens) (UniProt O14757).
T5 sequence (whole entry): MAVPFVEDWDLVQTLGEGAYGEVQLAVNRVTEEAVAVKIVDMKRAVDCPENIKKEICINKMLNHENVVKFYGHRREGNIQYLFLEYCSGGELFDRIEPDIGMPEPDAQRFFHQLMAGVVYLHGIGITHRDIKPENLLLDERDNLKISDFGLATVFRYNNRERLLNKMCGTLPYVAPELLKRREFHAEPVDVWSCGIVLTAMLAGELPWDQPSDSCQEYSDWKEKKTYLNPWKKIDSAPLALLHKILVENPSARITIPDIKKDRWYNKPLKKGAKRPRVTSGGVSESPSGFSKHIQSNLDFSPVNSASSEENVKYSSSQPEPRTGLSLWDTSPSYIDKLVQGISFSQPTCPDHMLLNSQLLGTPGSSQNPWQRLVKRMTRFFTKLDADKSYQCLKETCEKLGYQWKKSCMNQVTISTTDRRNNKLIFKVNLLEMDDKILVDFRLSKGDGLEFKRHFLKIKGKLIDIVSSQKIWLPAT
The note with it: at 0.1 µM.

The target of assay [17] is T5, Serine/threonine-protein kinase Chk1 (Homo sapiens). The note with it: at 1 µM.
Assay [18] has as its target Serine/threonine-protein kinase Chk2 (Homo sapiens) (UniProt O96017). The note with it: at 0.1 µM.
Assay [19] has the same target. The following applies: at 1 µM.
The target of assay [20] is Death-associated protein kinase 1 (Homo sapiens) (UniProt P53355). The note with it: at 0.1 µM.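 Note: reported figure is the mean inhibition of DAPK1.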
Sequence of Death-associated protein kinase 1 (Homo sapiens) (P53355 whole entry, looked up): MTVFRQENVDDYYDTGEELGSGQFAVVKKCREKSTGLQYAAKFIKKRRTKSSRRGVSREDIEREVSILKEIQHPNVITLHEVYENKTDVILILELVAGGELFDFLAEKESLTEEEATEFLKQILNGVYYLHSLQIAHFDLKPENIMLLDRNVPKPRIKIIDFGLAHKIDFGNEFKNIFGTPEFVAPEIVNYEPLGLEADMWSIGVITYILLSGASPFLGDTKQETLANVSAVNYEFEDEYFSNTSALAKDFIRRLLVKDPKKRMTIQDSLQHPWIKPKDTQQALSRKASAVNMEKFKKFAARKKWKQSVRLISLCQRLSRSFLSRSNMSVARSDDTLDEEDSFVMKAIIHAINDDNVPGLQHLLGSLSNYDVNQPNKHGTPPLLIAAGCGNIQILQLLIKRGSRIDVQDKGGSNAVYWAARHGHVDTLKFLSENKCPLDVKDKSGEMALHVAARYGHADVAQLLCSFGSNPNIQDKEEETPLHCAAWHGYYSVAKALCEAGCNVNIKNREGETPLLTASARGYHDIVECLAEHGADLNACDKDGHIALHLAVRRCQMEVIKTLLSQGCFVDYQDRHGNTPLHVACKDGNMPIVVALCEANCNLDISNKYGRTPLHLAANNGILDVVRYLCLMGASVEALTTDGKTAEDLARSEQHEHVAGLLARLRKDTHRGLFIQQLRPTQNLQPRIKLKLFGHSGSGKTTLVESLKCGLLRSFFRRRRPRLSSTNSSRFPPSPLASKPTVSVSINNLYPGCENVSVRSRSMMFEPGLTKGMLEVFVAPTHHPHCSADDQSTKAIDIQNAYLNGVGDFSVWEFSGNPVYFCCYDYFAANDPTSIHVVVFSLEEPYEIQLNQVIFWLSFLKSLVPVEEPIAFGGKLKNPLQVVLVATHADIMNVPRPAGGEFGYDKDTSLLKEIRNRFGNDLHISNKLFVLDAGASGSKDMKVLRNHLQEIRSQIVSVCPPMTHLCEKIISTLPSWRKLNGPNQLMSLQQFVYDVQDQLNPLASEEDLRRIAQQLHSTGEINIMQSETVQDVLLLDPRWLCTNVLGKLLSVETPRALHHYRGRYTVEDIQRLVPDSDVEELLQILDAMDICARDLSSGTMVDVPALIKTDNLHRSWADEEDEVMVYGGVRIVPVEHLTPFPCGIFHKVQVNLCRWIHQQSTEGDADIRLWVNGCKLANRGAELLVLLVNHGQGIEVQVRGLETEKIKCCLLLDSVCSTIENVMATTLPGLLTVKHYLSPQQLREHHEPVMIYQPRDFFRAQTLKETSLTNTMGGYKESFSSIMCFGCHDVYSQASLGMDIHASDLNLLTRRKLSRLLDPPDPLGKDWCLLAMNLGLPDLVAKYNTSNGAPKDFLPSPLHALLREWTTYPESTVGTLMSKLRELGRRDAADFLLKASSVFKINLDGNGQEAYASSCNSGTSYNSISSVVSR

Sequence of Calcium/calmodulin-dependent protein kinase type 1D (Homo sapiens) (Q8IU85 whole entry, looked up): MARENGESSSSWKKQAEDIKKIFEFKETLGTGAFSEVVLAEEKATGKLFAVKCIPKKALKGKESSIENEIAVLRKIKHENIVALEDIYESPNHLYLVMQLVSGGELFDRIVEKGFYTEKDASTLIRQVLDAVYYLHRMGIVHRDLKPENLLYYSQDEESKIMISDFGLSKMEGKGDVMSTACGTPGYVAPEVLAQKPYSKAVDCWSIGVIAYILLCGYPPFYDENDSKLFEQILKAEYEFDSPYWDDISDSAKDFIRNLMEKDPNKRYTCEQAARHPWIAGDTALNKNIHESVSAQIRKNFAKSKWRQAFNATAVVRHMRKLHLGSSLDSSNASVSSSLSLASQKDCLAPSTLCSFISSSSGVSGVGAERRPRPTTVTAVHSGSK
Sequence of Serine/threonine-protein kinase Chk2 (Homo sapiens) (O96017 whole entry): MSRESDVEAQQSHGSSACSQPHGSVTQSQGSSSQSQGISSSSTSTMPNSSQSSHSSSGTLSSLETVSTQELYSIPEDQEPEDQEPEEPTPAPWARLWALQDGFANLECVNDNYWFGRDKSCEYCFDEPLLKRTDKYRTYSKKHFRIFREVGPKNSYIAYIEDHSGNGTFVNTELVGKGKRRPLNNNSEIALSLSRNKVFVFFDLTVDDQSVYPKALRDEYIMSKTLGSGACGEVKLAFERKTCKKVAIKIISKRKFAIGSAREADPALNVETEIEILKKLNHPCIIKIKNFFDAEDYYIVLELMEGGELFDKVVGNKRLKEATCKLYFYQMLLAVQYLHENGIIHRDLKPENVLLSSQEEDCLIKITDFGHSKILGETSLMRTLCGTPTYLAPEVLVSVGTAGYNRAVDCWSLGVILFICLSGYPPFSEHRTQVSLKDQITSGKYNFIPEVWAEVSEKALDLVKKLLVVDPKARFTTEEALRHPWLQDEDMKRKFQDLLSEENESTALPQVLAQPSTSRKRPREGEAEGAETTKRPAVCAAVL
Sequence of Calcium/calmodulin-dependent protein kinase type II subunit alpha (Homo sapiens) (Q9UQM7 whole entry): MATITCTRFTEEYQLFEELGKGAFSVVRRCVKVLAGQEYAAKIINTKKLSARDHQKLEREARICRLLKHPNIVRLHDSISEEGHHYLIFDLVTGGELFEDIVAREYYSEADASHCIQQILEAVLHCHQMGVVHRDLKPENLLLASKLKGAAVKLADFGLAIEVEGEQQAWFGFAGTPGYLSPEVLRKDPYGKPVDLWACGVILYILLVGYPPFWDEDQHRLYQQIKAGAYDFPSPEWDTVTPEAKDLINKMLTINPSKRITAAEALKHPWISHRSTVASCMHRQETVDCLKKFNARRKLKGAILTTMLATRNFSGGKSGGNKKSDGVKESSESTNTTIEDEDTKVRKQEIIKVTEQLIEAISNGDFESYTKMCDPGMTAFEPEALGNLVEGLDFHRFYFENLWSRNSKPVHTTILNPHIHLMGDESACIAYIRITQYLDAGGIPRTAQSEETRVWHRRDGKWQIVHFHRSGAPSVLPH
Sequence of Calcium/calmodulin-dependent protein kinase type II subunit delta (Homo sapiens) (Q13557 whole entry): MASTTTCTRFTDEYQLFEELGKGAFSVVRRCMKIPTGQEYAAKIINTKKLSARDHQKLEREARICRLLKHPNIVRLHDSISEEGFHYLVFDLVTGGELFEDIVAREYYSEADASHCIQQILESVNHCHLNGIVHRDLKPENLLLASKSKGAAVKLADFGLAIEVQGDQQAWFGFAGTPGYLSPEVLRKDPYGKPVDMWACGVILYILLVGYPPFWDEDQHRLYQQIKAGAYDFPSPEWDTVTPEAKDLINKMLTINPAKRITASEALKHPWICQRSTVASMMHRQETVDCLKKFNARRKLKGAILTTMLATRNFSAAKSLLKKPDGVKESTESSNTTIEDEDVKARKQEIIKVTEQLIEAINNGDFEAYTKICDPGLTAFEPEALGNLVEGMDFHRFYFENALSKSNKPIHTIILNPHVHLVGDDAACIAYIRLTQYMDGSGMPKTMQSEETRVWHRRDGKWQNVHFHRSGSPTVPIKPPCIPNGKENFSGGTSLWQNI
Sequence of 5'-AMP-activated protein kinase catalytic subunit alpha-2 (Homo sapiens) (P54646 whole entry, looked up): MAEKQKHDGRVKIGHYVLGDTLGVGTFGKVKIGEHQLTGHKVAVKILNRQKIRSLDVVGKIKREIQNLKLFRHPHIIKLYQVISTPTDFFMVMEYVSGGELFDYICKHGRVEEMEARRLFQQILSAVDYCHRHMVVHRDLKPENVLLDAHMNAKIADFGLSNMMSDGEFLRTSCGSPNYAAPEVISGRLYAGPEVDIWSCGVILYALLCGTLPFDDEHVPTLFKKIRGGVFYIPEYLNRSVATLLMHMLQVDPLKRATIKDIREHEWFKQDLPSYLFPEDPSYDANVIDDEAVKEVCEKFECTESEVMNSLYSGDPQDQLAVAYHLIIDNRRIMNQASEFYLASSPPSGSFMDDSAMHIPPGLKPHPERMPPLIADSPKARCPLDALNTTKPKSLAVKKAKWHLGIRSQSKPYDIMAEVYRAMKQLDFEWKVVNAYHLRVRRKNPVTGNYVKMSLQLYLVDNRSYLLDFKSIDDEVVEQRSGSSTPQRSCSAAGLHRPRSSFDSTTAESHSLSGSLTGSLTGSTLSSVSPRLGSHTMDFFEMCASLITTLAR

For the compound `NS(=O)(=O)c1ccc(N/N=C2\C(=O)Nc3ccc(-c4cnco4)cc32)cc1`, the inhibition turned out to be 11.8% in assay [1]; 5.26% in [2]; 35.2% in assay [3]; 2.76% in [4]; 14.5% in [5]; 3.56% in assay [6]. Further, the inhibition in [7] was 23.8%; in assay [8], -0.53%; in assay [9], 2.62%; in assay [10], 0.21%; in [11], 4.17%; in assay [12] it was 2.48%. Also, the inhibition in [13] is 16.3%; in assay [14], -0.57%; in assay [15], -0.99%; in assay [16], -0.45%; in assay [17], 6.95%; in assay [18] it was 0.92%. The inhibition in assay [19] is 5.7%; in assay [20] it was -1.79%.
For the compound `COc1cc(Nc2ncc(-c3ccccc3)o2)cc(OC)c1OC`, the inhibition is 5.35% in assay [1]; 24.4% in [2]; 61% in [3]; -0.43% in [4]; 5.91% in assay [5]; 0.44% in assay [6]. The inhibition is 10.5% in [7]; -1.93% in [8]; -0.01% in assay [9]; -3.81% in assay [10]; -0.38% in assay [11]; -2.56% in [12]. Moreover, the inhibition in assay [13] is 5.55%; in assay [14], -4.13%; in assay [15], 0.09%; in [16], 1.58%; in assay [17], 5.64%; in assay [18], -3.16%. Further, the inhibition in assay [19] amounted to 1.28%; in [20], 1.78%.
Take `CN(C)c1ccc2c(c1)/C(=C/Nc1ccc(S(N)(=O)=O)cc1)C(=O)N2`: the inhibition came to 26.8% in assay [1]; 39.5% in assay [2]; 55.6% in [3]; 11.3% in assay [4]; 42.7% in [5]; 18.5% in [6]. Also, the inhibition in assay [7] turned out to be 54.2%; in assay [8] it was 0.43%; in [9] it was 4.29%; in assay [10], 3.79%; in assay [11], 3.56%; in [12], 2.54%. Besides, the inhibition in assay [13] was determined as 15%; in [14] it was 0.96%; in assay [15], 0.42%; in [16], 8.69%; in assay [17] it was 34.9%; in [18], 1.42%. Also, the inhibition in assay [19] worked out at 10.6%; in assay [20], 1.57%.
On to `COc1cc(Nc2ncc3c(C)nc(-c4cccc(Oc5ccccc5)c4)n3n2)cc(OC)c1OC`, for which the inhibition in assay [1] was 7.86%; in assay [2], 4.33%; in assay [3] it was 26.4%; in assay [4], 1.68%; in assay [5], 2.44%; in [6] it was 0.74%. Besides, the inhibition came to 3.26% in assay [7]; 1.34% in [8]; 3.48% in assay [9]; 3.17% in assay [10]; 4.08% in assay [11]; 3.36% in [12]. For the same compound, the inhibition in assay [13] was 3.83%; in assay [14], 1.65%; in assay [15], 4.26%; in [16], 3.9%; in assay [17] it was 10.2%; in [18], 7.97%. Also, the inhibition in assay [19] came out at 11.6%; in [20], 8.86%.

As a reminder, the inhibition is the relative decrease from the control value, in per cent.
